AGP1 TOR yeast: modulators of TOR pathway AGP1-GFP in S. cerevisiae; S. cerevisiae AGP1-GFP multiplex flow cytometry, 3 h; GFP as percent of DMSO wells; GFP response vs DMSO, % at 10 µM; 320,000 compounds, 0.02% hits; AID 2066;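 active = GFP response relative to DMSO above a set limit, near screen average plus 3 SD, cut at about 150% in these data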;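 also: median GFP channel fluorescence of the gated AGP1 strain per well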
MEP2 TOR yeast: alters MEP2-GFP fluorescence in TOR pathway yeast screen | S. cerevisiae MEP2-GFP strain, flow cytometry GFP, 3 h; 100% = DMSO control level | GFP response vs DMSO, % at 10 µM | 330,000 compounds, 0.51% hits;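 active = GFP response versus DMSO above a set limit, roughly screen mean plus 3 SD, cut at about 180% in these data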;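 also: median GFP fluorescence of the barcode-gated MEP2-GFP cells per well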
RPL19A TOR yeast: yeast TOR pathway RPL19A-GFP modulation. percent response vs DMSO, % at 10 µM. 330,000 compounds, 0.3% hits. AID 2025. S. cerevisiae RPL19A-GFP strain, flow cytometry, 3 h; stronger effect = lower value;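 active = percent response vs DMSO below 50%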;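 also: median channel GFP fluorescence of the barcoded RPL19A-GFP strain; ratio of sample median GFP to plate DMSO average so 100% = DMSO; lower means less RPL19A-GFP as with rapamycin TOR inhibition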
Efflux pump mplx: inhibitors of Candida antifungal efflux pumps expressed in yeast | S. cerevisiae Candida pump triplex, Nile Red efflux | inhibition, % at 10 µM | 330,000 compounds, 0.44% hits;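 active = plate passing quality check with inhibition over a set limit, or well fluorescence over plate mean plus 4 SD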;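 also: Nile Red retained in pooled yeast measured as flow cytometry median fluorescence; 0% = buffer negative control and 100% = Enniatin B positive control; higher means more Nile Red kept so more efflux inhibition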
LAP4-GFP MLPCN: alters LAP4-GFP fluorescence in TOR pathway yeast screen. S. cerevisiae LAP4-GFP multiplex, flow cytometry GFP, 3 h; median GFP as percent of DMSO wells. GFP response vs DMSO, % at 10 µM. 320,000 compounds, 0.34% hits. AID 2023;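 active = GFP response vs DMSO above a set limit, about the screen mean plus 3 SD, cut at about 150% in these data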
CIT2-GFP yeast: yeast TOR pathway CIT2-GFP modulation. GFP response vs DMSO, % at 10 µM. S. cerevisiae CIT2-GFP strain, flow cytometry, 3 h; 100 means same as DMSO wells. 320,000 compounds, 0.065% hits;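 active = GFP response relative to DMSO above a set limit, near the screen mean plus 3 SD, cut at about 150% in these data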;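 also: ratio of well median GFP fluorescence to mean of DMSO wells on the plate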
Yeast cmpd fluor: flagged as fluorescent in efflux inhibitor counter-screen. 1,700 compounds, 4% hits. S. cerevisiae AD/pABC3, compound fluorescence, flow cytometry. AID 588517. shares compounds with Efflux pump mplx. fluorescence ratio to DMSO, % at 10 µM;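 active = fluorescence ratio to DMSO above its plate's cutoff, the plate mean ratio plus 5 SD, cut at about 210% in these data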;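 also: unstained yeast with no Nile Red so the signal is compound autofluorescence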
CaMdr1 efflux inh: Candida Mdr1 efflux pump inhibition; shares compounds with Efflux pump mplx; S. cerevisiae AD/CaMDR1, Nile Red efflux, flow cytometry; inhibition, % at 10 µM; 1,700 compounds, 1% hits; AID 588518; in the data active = inhibition above about 26%;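 also: 0% = DMSO vehicle and 100% = reference inhibitor; higher means more Nile Red retained so more efflux inhibition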
CaCdr2 efflux inh: inhibitors of Candida albicans Cdr2 efflux pump. shares compounds with Efflux pump mplx. S. cerevisiae AD/CaCDR2, Nile Red retention, flow cytometry. Nile Red retention ratio vs DMSO, % at 10 µM. 1,700 compounds, 4% hits. AID 588520; in the data active = Nile Red retention ratio vs DMSO above about 190%;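 also: higher ratio means more blocking of Cdr2 efflux of the dye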
Cdr1 pump inh: blocks the Candida albicans Cdr1 efflux pump in yeast | shares compounds with Efflux pump mplx | S. cerevisiae AD/CaCDR1, Nile Red efflux, flow cytometry | inhibition, % at 10 µM | 1,700 compounds, 1% hits | AID 588522;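 active = inhibition above the screen-wide mean plus twice its standard deviation, cut at about 32% in these data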
* hit, by the source's call; ? = inconclusive; / = not tested or not shown; [ ] = dose if it differs, or a comment. Compounds with a hit are over-represented: about 1.3% of the library has one in this group of screens.

SMILES	AGP1 TOR yeast	MEP2 TOR yeast	RPL19A TOR yeast	Efflux pump mplx	LAP4-GFP MLPCN	CIT2-GFP yeast	Yeast cmpd fluor	CaMdr1 efflux inh	CaCdr2 efflux inh	Cdr1 pump inh
COc1ccc(-c2csc(NC(=O)c3cc(=O)c4ccccc4o3)n2)cc1OC	81	?	100	0	89	102	/	/	/	/
CCN1CCN(CC(=O)c2ccc(OC)cc2)CC1	97	101	101	0	97	105	/	/	/	/
CCOc1ccccc1-c1noc(CCCC(=O)NC2CCCCC2)n1	99	106	101	0	91	112	/	/	/	/
COc1ccccc1C(=O)O/N=C(/c1ccncc1)c1ccc([N+](=O)[O-])cc1	90	94	105	0	99	98	/	/	/	/
CNS(=O)(=O)c1ccc(C(=O)NCC(=O)NCC2COc3ccccc3O2)cc1 (stereo not given)	97	98	97	0.6*	105	89	105	0	95	0
Cc1cc(C)cc(NC(=O)C2C3C=CC4(O3)C2C(=O)N(CCCN2CCCCC2)C4C(=O)NC2CCCCC2)c1 (stereo not given)	69	93	89	0	84	86	/	/	/	/
COC(=O)c1sc(NC(=O)CSc2nnc(Cn3nnc4ccccc43)n2C)nc1C	95	100	102	14*	86	95	105	0	94	0
COc1ccc(/C(O)=C2\C(=O)C(=O)N(CCN(C)C)C2c2cccc(OC)c2OC)cc1 (stereo not given)	107	110	108	6.5*	100	108	101	0	98	0
COc1ccc(CNC(=O)c2cccs2)cc1	97	98	95	0	96	98	/	/	/	/
COCCNC(=O)C(c1ccc(C)cc1)N(Cc1ccccc1)C(=O)CCC(=O)Nc1ccccn1 (stereo not given)	94	93	96	0	96	113	/	/	/	/
Cc1ccc(NC(=O)CSc2nc3ccccc3c(=O)n2CC2CCCO2)cc1 (stereo not given)	101	94	103	0	89	104	/	/	/	/
CCC(Sc1nc(=O)cc(N)n1-c1cccc(C)c1)C(=O)Nc1cc(C)on1 (stereo not given)	101	103	100	0	106	99	/	/	/	/
COC(=O)c1cc(OC)nc2c1c(=O)n(C)c(=O)n2C	103	104	100	9.6*	98	112	98	0	96	0
Oc1ccc(Br)cc1C=Nc1ccc2c3c(cccc13)CC2	97	93	111	3.1*	105	97	102	0	116	0
CC1CC(=O)N(CC(=O)Nc2ccc3c(c2)OCCO3)c2ccccc2S1 (stereo not given)	101	106	98	0	99	103	531*	5	109	0
CCNc1ccc(S(=O)(=O)N2CCCCC2)cn1	117	103	106	0	111	99	/	/	/	/
C/C(=N\NC(=O)CCn1nnc2ccccc21)c1cccs1	105	103	96	0	104	109	/	/	/	/
CC(C)(C)C1CCC(OC(=O)C[N+]2(C)CCCC2)CC1 (stereo not given)	121	111	101	0.5*	102	106	100	0	260*	0
CCN(CC)c1ccc(/C=C/c2cc(-c3ccccc3)c3ccccc3n2)cc1	?	?	30*[may fluoresce violet]	1.9*	?	?	125	1	142	1
Cc1ccsc1C1CC(=O)Nc2ccccc2S1 (stereo not given)	108	101	100	0	104	90	94	0	102	0
O=C(CN(Cc1ccccc1Cl)C(=O)c1csnn1)NCc1ccc(F)cc1	99	103	100	0	99	98	/	/	/	/
O=C(COc1ccc(F)cc1)N(Cc1cccc(Br)c1)C1CCS(=O)(=O)C1 (stereo not given)	112	104	102	0	120	106	/	/	/	/

Screening results: PubChem BioAssay, NMMLSC
